RAM inhibit: inhibitors of the yeast RAM network. S. cerevisiae dse1pr::URA3 reporter, 5-FOA growth OD615, 2 d; analog-sensitive cbk1-as2 kinase mutant strain. inhibition, % at 50 µM. actives 1.8% (n = 190,000);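 active = inhibition above a set limit, 3 SD over mean compound inhibition, cut at about 8.4% in these data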;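 note: 0% = DMSO-only wells with no growth and 100% = 10 µM 1-NA-PP1 full growth; inhibition rescues growth on 5-FOA so higher OD means more RAM inhibition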
Cl transport mod: modulators of human KCC2 chloride dependent transport | Q9H2X9 | actives 2.2% (n = 190,000) | AID 1456 | B-score of Tl+ flux slope (higher = more flux/activation; lower = inhibition) at 10 µM | KCC2 cells, thallium flux FluoZin-2 fluorescence;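 active = thallium flux slope and its plate-corrected score both differing from the plate sample mean at a set confidence after two filtering rounds, in either direction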;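 note: slope of fluorescence scaled to starting intensity during 10 to 20 s after thallium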
S1P3 antagonist: blocks the human S1P3 receptor; inhibition, % at 4.98 µM; AID 485; Q99500; CHO S1P3 NFAT-BLA reporter, FRET fluorescence, antagonist mode; actives 0.27% (n = 170,000);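 active = inhibition above the plate cutoff, the mean inhibition of test wells on that plate plus 3 SD, cut at about 28% in these data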;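 note: cells challenged with S1P at its EC80 of 0.8 µM; blue over green emission ratio from cleaved BLA substrate after 4 h stimulation; 0% = S1P-stimulated wells and 100% = unstimulated DMSO-only wells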
S1P4 antagonist: blocks the human S1P4 receptor. O95977. S1P4-expressing cells, antagonist mode, reporter read-out. inhibition, % at 4.98 µM. actives 0.26% (n = 220,000). AID 1510; in the data active = inhibition above about 29%;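 note: 0% = wells stimulated with agonist and 100% = vehicle wells without agonist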
Target sequence (O95977 whole entry, looked up): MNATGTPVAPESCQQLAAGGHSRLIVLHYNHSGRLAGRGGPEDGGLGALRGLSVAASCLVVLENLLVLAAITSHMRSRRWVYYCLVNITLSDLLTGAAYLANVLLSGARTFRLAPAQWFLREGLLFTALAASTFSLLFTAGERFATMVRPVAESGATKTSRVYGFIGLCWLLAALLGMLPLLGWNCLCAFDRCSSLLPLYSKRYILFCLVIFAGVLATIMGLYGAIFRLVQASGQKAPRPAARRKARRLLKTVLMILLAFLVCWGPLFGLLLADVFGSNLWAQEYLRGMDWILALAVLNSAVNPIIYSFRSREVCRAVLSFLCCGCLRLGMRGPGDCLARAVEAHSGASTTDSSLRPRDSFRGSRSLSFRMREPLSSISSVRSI
ROMK primary: human ROMK K+ channel modulation, primary screen. P48048. Tet-inducible ROMK, thallium flux fluorescence; actives lie on both sides. B-score at 10 µM. actives 2% (n = 130,000). AID 1918;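 active = signal ratio slope over the read window, or its plate-corrected B-score, at least 3 SD from the plate mean, either direction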;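 note: B-score of the F/F0 ratio slope over 7 to 12 s after thallium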
S1P4 agonist: agonists of human S1P4 receptor | S1P4-expressing cell line, agonist reporter assay | activation, % at 4.98 µM | actives 0.35% (n = 220,000) | AID 1509; in the data active = activation above about 11%;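 note: 0% = DMSO vehicle and 100% = reference agonist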
* = called active by the depositor; i = inactive; x = not tested or not shown. Only some compounds are listed: those with a hit (about 5.1% of all), similar ones and a draw of the others.

SMILES	RAM inhibit	Cl transport mod	S1P3 antagonist	S1P4 antagonist	ROMK primary	S1P4 agonist
CCC1C2CN(C(C)=O)CC=C2C(C#N)=C(N)C1(C#N)C#N (centres undefined)	1	-0.16	-11	-7	x	1
CCc1cccc(CC)c1NC(=S)NCC(c1cccnc1)N(C)C (centres undefined)	1	0.4	-9	-16	0.03	1
CC1(C)Cc2c(sc3[nH]c(=S)n(Cc4ccco4)c(=O)c23)CO1	1	9*	x	13	1	-1
CC(NS(=O)(=O)c1cccc(Cl)c1)C(=O)Nc1ccc(-c2nc3ccccc3s2)cc1 (centres undefined)	3	0.63	x	11	0.029	-5
COCCn1c(SCC(=O)c2ccccc2)nc2ccccc2c1=O	9.8*	-0.87	-6	-1	-0.79	2
Cc1cccc(NC(=O)N2CCC(NC(=O)c3ccccc3C)CC2)c1	9.6*	-1.1	3	-33	-1.1	-1
CCC(=O)NC(Nc1ncc(C)s1)(C(=O)OC)C(F)(F)F (centres undefined)	1	-0.017	x	4	0.63	1
Clc1ccc(OCCN2CCN(c3ncnc4sccc34)CC2)cc1	2	-2.2	64*	-15	x	-2
Cc1ccc2nc3c(cc(C(=O)NCC4CCCO4)c(=N)n3CCCOC(C)C)c(=O)n2c1 (centres undefined)	1	x	-21	-21	x	7
COc1cc(/C=C2\SC(=S)NC2=O)ccc1OS(=O)(=O)c1ccccc1	5	80*	-7	-19	-2.3	0
CCCCCCn1c(SCC(=O)Nc2cc(C)on2)nc2ccccc2c1=O	3	x	-19	4	x	1
N=c1n(CCN2CCOCC2)c2ccccc2n1CC(=O)c1ccc(Cl)c(Cl)c1	0	0.004	6	-7	-4.9*	3
C/C(C/C(C)=C1/SC(=S)NC1=O)=C1\SC(=S)NC1=O	4	-2.9	-20	-14	-0.29	0
COc1cccc(-c2nnc3sc(-c4ccccc4)nn23)c1	8.9*	-1.4	x	-27	0.024	0
Cc1cccc(C)c1NS(=O)(=O)c1ccc(OCCNS(C)(=O)=O)cc1	2	0.68	7	-4	-0.35	-1
COc1ccc(/C=C2\SC(c3ccc(C)cc3)=NC2=O)cc1OC	8	x	x	0	x	-1
COc1ccc(-c2nc(N3CCCCCC3)sc2C(=O)c2ccccc2)cc1	7	0.84	x	16	x	0
COc1ccccc1NC(=O)Cc1csc(NC(=O)c2ccccc2)n1	9.2*	-1.4	-1	2	-0.13	1
Cn1c(-c2ccc(C(C)(C)C)cc2)n[nH]c1=S	0	3.9*	12	1	x	1
CC1=C(C#N)C(=O)N(C)C(C)(C)C1	1	2.8*	7	-9	1.5	-3
Clc1ccc(CN(Cc2ccc(Cl)cc2)c2nn[nH]n2)cc1	3	-5.9*	-5	17	0.32	0
COc1ccc2cc(C(=O)C3CCCN(C(=O)CCc4cnn(C)c4)C3)ccc2c1 (centres undefined)	3	x	9	-6	-0.071	1
Cc1ccc(C(C)C)c(OCc2nnc(SCC(=O)Nc3ncc(C)s3)n2C)c1	8.6*	-0.014	12	-11	0.82	-2
COCCNC(=O)/C(C#N)=C/c1ccc(O)cc1	x	0.64	6	-10	x	-1
CN1CCC(OC(=O)c2cccc(Cl)c2)CC1	3	0.11	-13	-13	0.11	2
SMILES	RAM inhibit	Cl transport mod	S1P3 antagonist	S1P4 antagonist	ROMK primary	S1P4 agonist
O=C(Cc1ccc(-n2c(=O)[nH]c3ccsc3c2=O)cc1)N1CCN(c2ccc(Cl)cc2)CC1	8.4*	0.66	-16	-22	x	2
CC(C)CC(=O)N1CCN(c2ccc([N+](=O)[O-])c(NCc3ccccc3)c2)CC1	x	x	x	-4	x	0
CC1(C)CC(=O)C/C(=N\NC(=O)Cc2ccccc2)C1	-1	-0.71	11	-5	-0.2	-2
CC(=O)Oc1ccc2ccccc2c1C(NC(=O)Cc1ccccc1)c1ccccc1 (centres undefined)	9.6*	x	x	-29	x	-2
O=C(COC(=O)c1cccc(Cl)c1)Nc1cc(Cl)ccc1Oc1ccccc1	10*	-2.2	-38	-22	0.012	1
COc1cc(/C=C2\S/C(=N/S(=O)(=O)c3ccc(C)cc3)NC2=O)c([N+](=O)[O-])cc1OC	3	-6.5*	x	-9	-0.71	-1
COc1ccc2c(c1)C(=O)C(=O)N2	2	-0.46	6	-21	0.42	-2
CCc1ccc(O)c(N=Cc2cccc(C)c2O)c1	1	-0.73	-13	1	x	0
O=S(=O)(c1ccc(Cl)s1)N1CCC(Cc2ccccc2)CC1	8.9*	-0.37	x	1	x	0
Cc1ccc(-n2cc(CNCCCn3ccnc3C)c(-c3ccc(F)cc3)n2)cc1	1	x	4	-7	-0.31	2
CCOc1cc(N2CCOCC2)c(OCC)cc1NC(=O)CN1C(=O)NC(Cc2ccccc2)C1=O (centres undefined)	4	-0.45	-7	-30	0.42	12*
COc1cc2c(=O)n(-c3ccc(C)cc3)c(=O)n(CC(=O)c3ccc4c(c3)OCO4)c2cc1OC	9.1*	-0.18	10	-15	x	-2
Cc1cc2cc(CNC(=S)Nc3ccc(OC(F)(F)F)cc3)ccc2n1C	4	0.94	3	14	-0.22	1
Cc1ccc(C(C(=O)NC2CCCCC2)N(Cc2ccco2)C(=O)Cn2cnc3ccccc32)cc1 (centres undefined)	0	-1.2	x	-8	-3.3*	2
Cc1ccc(Cn2nnc3c(=O)n(CC(=O)c4ccccc4)cnc32)cc1	3	-3.2	9	-15	x	-1
O=C(CN1CCN(CC(=O)Nc2ccccn2)CC1)Nc1ccccn1	0	-4.3*	-18	1	x	-1
CC(C)n1c(O)c(N=Nc2ccc(Cl)nn2)c2ccccc21	4	11*	5	-10	x	0
C/C=C/c1ccc(OCCCCOc2ccc(OC)cc2)c(OC)c1	10*	-0.081	3	-8	x	1
COC(=O)C1=C(C(=O)OC)[C@@H]2N(C)c3ccccc3[C@@]23C[C@@H](CO)N(C(=O)NCCBr)C3=N1	x	0.012	x	x	x	x
Cc1ccc(NC(=O)COC(=O)CCC(=O)c2ccc(Cl)cc2)cc1S(=O)(=O)N(C)C	11*	-1.5	-17	2	x	0
CC1(C)CC(=O)CC(=Nc2ccc(C(=O)O)cc2)C1	0	-1.5	103*	-8	-0.18	0
CCOC(=O)C1(Cc2ccccc2)CCN(Cc2cccc(OC)c2O)CC1	1	0.26	3	-12	-1.1	2
CCCOP(=O)(OCCC)C(Nc1ccc(C(C)C)cc1)c1ccc([N+](=O)[O-])cc1 (centres undefined)	9.4*	-0.68	x	-14	x	-2
Cc1ccc[n+](-c2nc([O-])sc2C=O)c1	1	i	-9	-3	x	81*
O=C(Oc1cccc2cccnc12)c1ccc2c(c1)OCCO2	0	x	61*	-20	0.96	0

Screens (PubChem)
